Assay results reported in PMC4336329 (PLoS ONE, 2015).
Among all 310,000 compounds or so, about 14,000 (4.5%) showed an effect of 50% or more. The effect is printed as a negative number. Many of the other results were omitted from the sample, so strong results are more common in it than they were.

What follows are compounds tested against human ether-à-go-go-related gene (hERG) potassium channel (human, UniProt Q12809) (assay: primary screen, population patch clamp on CHO cells stably expressing hERG; higher = less effect of the substance).
human ether-à-go-go-related gene (hERG) potassium channel, sequence (Q12809 whole entry, looked up): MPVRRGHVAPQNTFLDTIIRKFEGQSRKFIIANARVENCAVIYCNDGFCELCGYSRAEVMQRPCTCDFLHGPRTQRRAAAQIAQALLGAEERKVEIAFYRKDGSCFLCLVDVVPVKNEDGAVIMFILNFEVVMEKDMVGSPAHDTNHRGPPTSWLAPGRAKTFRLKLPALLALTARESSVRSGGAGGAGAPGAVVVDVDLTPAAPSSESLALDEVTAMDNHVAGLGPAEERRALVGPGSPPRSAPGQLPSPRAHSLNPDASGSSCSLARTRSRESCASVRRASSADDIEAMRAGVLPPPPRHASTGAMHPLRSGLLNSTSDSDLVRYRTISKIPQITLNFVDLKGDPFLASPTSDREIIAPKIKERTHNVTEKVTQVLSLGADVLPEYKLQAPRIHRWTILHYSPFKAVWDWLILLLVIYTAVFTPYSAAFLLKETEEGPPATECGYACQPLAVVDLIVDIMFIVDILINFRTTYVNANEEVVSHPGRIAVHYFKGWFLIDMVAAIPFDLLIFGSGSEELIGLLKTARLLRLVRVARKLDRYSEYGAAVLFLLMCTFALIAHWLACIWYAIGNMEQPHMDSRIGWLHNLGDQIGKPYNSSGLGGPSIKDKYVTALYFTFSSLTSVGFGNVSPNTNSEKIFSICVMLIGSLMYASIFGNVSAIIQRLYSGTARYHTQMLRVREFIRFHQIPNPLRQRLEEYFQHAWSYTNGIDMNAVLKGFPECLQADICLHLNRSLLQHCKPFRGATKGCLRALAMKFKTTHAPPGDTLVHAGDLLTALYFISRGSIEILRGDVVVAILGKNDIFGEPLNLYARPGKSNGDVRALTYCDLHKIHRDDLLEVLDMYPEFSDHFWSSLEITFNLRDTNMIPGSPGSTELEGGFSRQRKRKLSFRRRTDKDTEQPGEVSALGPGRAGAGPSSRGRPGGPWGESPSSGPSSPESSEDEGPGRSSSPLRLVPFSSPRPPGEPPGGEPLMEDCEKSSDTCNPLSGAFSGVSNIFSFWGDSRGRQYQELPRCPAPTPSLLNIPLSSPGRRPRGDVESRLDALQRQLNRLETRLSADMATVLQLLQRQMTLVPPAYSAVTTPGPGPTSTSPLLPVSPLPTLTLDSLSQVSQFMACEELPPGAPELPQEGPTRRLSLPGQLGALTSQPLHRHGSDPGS
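Further: peak tail current of the secondary pulse compared with the same well before compound.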

Compound | hERG current change (%, negative = inhibition) at 10uM [%]
O=C(c1cc(C(=O)N2CCN(c3ccc(F)cc3)CC2)cc([N+](=O)[O-])c1)N1CCN(c2ccc(F)cc2)CC1 | -26.2
O=C(CCC1CCCC1)N1CCC(N2CCCCCC2)CC1.O=C(O)C(=O)O | -29.9
CC(C)(C)n1nnnc1C(c1ccc(Cl)cc1)N1CCSCC1 (stereo not drawn) | -0.553
O=C(CCCSc1nnc(-c2cccs2)n1CC1CCCO1)c1ccccc1 (stereo not drawn) | -65.1
CCOC(=O)c1ccc(CN2Cc3ccccc3C2=O)cc1 | 2.17
Cc1ncc(CN2CCC(CO)(CCc3ccccc3)CC2)s1 | -60.4
CCOC(=O)N1CCC(NC(=O)c2cn(-c3ccc(OC)cc3)c(=O)c3ccccc23)CC1 | -6.75
COc1ccc(C(=S)N2CCOCC2)cc1OC(=O)c1ccc([N+](=O)[O-])cc1[N+](=O)[O-] | -52
CC(C)CCNC(=O)C(c1ccncc1)N(C(=O)Cn1nnc(-c2ccc(F)cc2)n1)c1ccccc1F (stereo not drawn) | -24.2
O=C(CCS(=O)(=O)c1ccc(Br)cc1)N1CCN(c2ccc(Cl)cc2)CC1 | -9.11
Cc1nn(C)c(C)c1S(=O)(=O)N1CCCC(C(=O)N2CCN(c3ccc(Cl)cc3)CC2)C1 (stereo not drawn) | -70.4
COc1ccc(NC(=O)C2CCCN(CCCc3ccccc3)C2)cc1OCC(C)C.O=C(O)/C=C/C(=O)O (stereo not drawn) | -52.1
O=S(=O)(c1cccc(F)c1)N1CCN(Cc2ccc3c(c2)OCO3)CC1 | -35.8
CCN(CC)S(=O)(=O)c1ccc(C(=O)OCCNC(=O)c2cccnc2)cc1 | -2.68
Cc1cc(C)c2c(N)c3cccc(C)c3nc2n1 | -64.7
Cc1ccccc1C(=O)N1CCC(C(=O)N2CCCc3ccccc32)CC1 | -1.08
O=C(c1cc(-c2ccccc2)on1)N1CCCC1 | 9.39
COc1cc(C(O)P(=O)(OCCC(C)C)c2ccc(N(C)C)cc2)cc(OC)c1OC (stereo not drawn) | 10.9
Cc1cc(C)c(NC(=O)CSc2nnc(-c3ccncc3)n2Cc2ccco2)c(C)c1 | -31.6
CSc1ccc(CN(C)Cc2nc3cc(C(F)(F)F)ccc3c(=O)[nH]2)cc1 | 12.9
CNC(=O)NC(=O)CSc1nnc(-c2ccco2)n1Cc1ccccc1 | -8.53

Compound | hERG current change (%, negative = inhibition) at 10uM [%]
CCOCCCN(C(=O)c1snc(C(N)=O)c1N)C(C(=O)NC1CCCC1)c1ccc(O)cc1 (stereo not drawn) | 3.52
Cc1ccccc1C1CC(c2ccc(F)cc2)Nc2nc(N)nn21 (stereo not drawn) | -27.2
COCC1CCCN(C(=O)c2ccc3oc(Cc4ccc(Cl)cc4)nc3c2)C1 (stereo not drawn) | -24.7
CNC(=O)/C(C#N)=C/c1c(N2CCCCCC2)nc2ccccn2c1=O | 10.2
Cc1ccc(C)c2[nH]c(=O)c(CN(CCN3CCCC3)C(=O)Nc3ccc(F)cc3)cc12 | -75.7
COc1ccc(Cc2nc(C(=O)Nc3ccc(Cl)cc3)cs2)cc1 | -42.8
Cc1cc(C)c(NC(=O)CSc2nnc(-c3ccncc3)n2Cc2ccco2)c(Cl)c1 | -52.7
O=C(CN1C(=O)NC(CCc2ccccc2)C1=O)NC1CC1 (stereo not drawn) | 18.8
COc1ccccc1C1=NOC(C)(c2sc(-c3ccccc3)nc2C)C1 (stereo not drawn) | 21.7
CCC(O)C1CCN(Cc2cn(Cc3ccccc3)nc2-c2cc3ccccc3o2)CC1 (stereo not drawn) | -65.1
CCC(=O)c1ccc(N2CCN(C(=O)COc3ccccc3F)CC2)c(F)c1 | -50.9
O=C(Nc1nnc(-c2ccc(Cl)cc2)o1)Nc1ccccc1F | 1.31
O=C(Nc1nc(-c2cc(Cl)sc2Cl)cs1)c1ccc(Br)s1 | -6.05
CCn1ccnc1CN(C)Cc1cn(-c2cccc(C)c2)nc1-c1cccc(F)c1 | -18.3
CC(=O)N1CCC(N2CCN(c3ccccc3F)CC2)CC1 | 0.444
COc1ccc(OC2CCN(S(=O)(=O)c3ccccc3)CC2)cc1 | -11.6
CC(=O)Nc1ccc(Nc2nnc(-c3ccc(C)c(S(=O)(=O)NCC4CCCO4)c3)c3ccccc23)cc1 (stereo not drawn) | -5.1
O=S(=O)(Nc1ccc2nc(-c3ccco3)[nH]c2c1)c1ccccc1 | -58.4
CC(C)c1ccc2oc(=O)cc(CN3CCCCC3)c2c1 | -12.8
CCCCn1nc(C(=O)Nc2ccccc2N2CCCC2)c2ccccc2c1=O | -9.4
CCn1cc(CN2CCN(Cc3ccccc3)C(CCO)C2)c2ccccc21 (stereo not drawn) | -32

Compound | hERG current change (%, negative = inhibition) at 10uM [%]
Cc1c(CC(=O)N[C@H](C(=O)O)C(C)C)c(=O)oc2cc3c(cc12)CCC(C)(C)O3 | 23.1
CCN(CC(=O)Nc1ccc(OC)cc1)C(=O)c1ccc2c(=O)n3c(nc2c1)CCC3 | 9.77
COc1ccc(C2=NN(C(=O)CSc3nc(=O)n4cccc(C)c4n3)C(c3ccc(C)cc3)C2)cc1 (stereo not drawn) | 4.53
CCc1ccccc1NC(=O)N1CCCC(CCC(=O)N(C)CCc2ccccn2)C1 (stereo not drawn) | 13.1
O=C(NCc1ccccc1)/C(=C\c1ccc(O)cc1)NC(=O)c1ccco1 | -20.7
COc1ccc(C(=O)N2CCC(n3nccc3NC(=O)C3CC3)CC2)cc1F | -26.8
CCn1nc(C(=O)N2CCN(Cc3nc4ccccc4s3)CC2)c2ccccc2c1=O | -68.9
C=CCN(CC=C)S(=O)(=O)c1ccc(NC(=S)NC(=O)/C=C/c2ccc(C)cc2)cc1 | 6.12
O=C(NNc1cccc(Cl)c1)c1cccnc1Oc1ccccc1 | -8.21
CO/N=C/c1ccc(N2CCOCC2)c([N+](=O)[O-])c1 | 0.313
CCSc1nnc(NC(=O)c2cccnc2Cl)s1 | 16.3
COCCCN(C(=O)CCOc1ccc(C(C)(C)C)cc1)c1c(N)n(Cc2ccccc2)c(=O)[nH]c1=O | -62.2
C/C=C/c1ccc(OCCCCNCc2ccco2)c(OC)c1.O=C(O)C(=O)O | -72.9
O=C(/C=C/c1ccc(Cl)cc1)Nc1ccc(CN2CCOCC2)cc1 | -28
COC(=O)c1ccccc1NC(=O)CSc1nnc(-c2cccc(NC(C)=O)c2)n1C | -3.68
O=C(C1CCOCC1)N1CCCC(N2CCN(c3cccc(C(F)(F)F)c3)CC2)C1 (stereo not drawn) | -12.9
CC(CCc1ccccc1)NC(=O)CNC(=O)c1cccs1 (stereo not drawn) | -5.72
CCOC(=O)C1(Cc2ccccc2Cl)CCN(Cc2csc(C(C)=O)c2)CC1 | -12.3
Cc1ccc(C(=O)N2CCN(c3ncccn3)CC2)cc1 | 12.6
Cc1cc2c(NC(=O)Nc3ccc(C(F)(F)F)cc3)cccc2nn1 | -2.37
Cc1ccnc(NC(=O)c2cccc(S(=O)(=O)N3CCCc4ccccc43)c2)c1 | -1.95

Compound | hERG current change (%, negative = inhibition) at 10uM [%]
S=c1[nH]nc(-c2ccncc2)n1/N=C/C=C/c1ccccc1 | 8.71
Cc1cc(C)cc(COc2ccc3c(C)c(CC(=O)O)c(=O)oc3c2C)c1 | -41.4
CN1CCN(c2nc3c(c(=O)[nH]c(=O)n3C)n2CCCSc2nnnn2-c2ccccc2)CC1 | -51.2
O=C1CCCCC/C1=N/Nc1ccc(OCc2ccccc2)cc1 | 17.3
CC(=O)Nc1ccc(NC(=O)CC(C)n2ccnc2)cc1 (stereo not drawn) | 7.66
COc1cccc(C(=O)Nc2cc(NC(=O)c3ccco3)ccc2OC)c1 | -5.19
Cc1ccc2oc(=O)c(/C=C(\O)C(C)(C)C)nc2c1 | 17.1
N#CC1(NC(=O)COC(=O)CCCN=C2NS(=O)(=O)c3ccccc32)CCCCC1 | 15
Cc1ccc(NNC(=O)c2ccno2)c(C)c1 | 11.1
Cc1ccc(-n2cnc3c(sc4nccc(N(C)C)c43)c2=O)cc1 | -16.4
COCCCNC(=O)c1cc2c(-c3cccc(OC)c3)nn(C)c2s1 | -5.59
CCCc1ccc(Oc2c(-c3ccc(O)c(C)c3O)n[nH]c2C)cc1 | -13.2
Cc1ccc(OCC(=O)NC(C)c2ccccc2)cc1 (stereo not drawn) | -1.19
CCOC(=O)c1[nH]c2ccc(Br)cc2c1NC(=O)CCN1CCCC(C)C1 (stereo not drawn) | -73.1
O=C(NCc1ccccc1F)C1CCCN(c2cnccn2)C1 (stereo not drawn) | 13.4
Cc1ccc(N(CC(=O)NCc2ccco2)C(=O)CCC(=O)Nc2nccs2)cc1 | -1.5
CCOC(=O)CCNC(=O)N1CCCC(C(=O)c2ccc3c(c2)OCO3)C1 (stereo not drawn) | 2.31
CCC(=O)c1ccccc1OCCN1CCN(Cc2ccccc2)CC1.O=C(O)C(=O)O | -59.1
Cc1cccc(NC(=O)CCc2nnc3ccc(NCc4ccco4)nn23)n1 | 6.78
COc1ccccc1NS(=O)(=O)c1ccc2c(c1)NC(=O)CC(=O)N2 | 14.5
O=C(CN(c1cccc([N+](=O)[O-])c1)S(=O)(=O)c1ccccc1)NCc1ccccc1 | -68.5
